This is a sample that favours compounds with a hit; in the whole collection about 0.94% have one here.
MazF activator – activators of E. coli MazEF toxin-antitoxin RNase; FAM/BHQ RNA-DNA oligo cleavage fluorescence, 5 h; activation, % at 20 µM; 350,000 compounds, 0.32% hits; in the data active = activation above about 50%
Target sequence (P0AE70 whole entry, looked up): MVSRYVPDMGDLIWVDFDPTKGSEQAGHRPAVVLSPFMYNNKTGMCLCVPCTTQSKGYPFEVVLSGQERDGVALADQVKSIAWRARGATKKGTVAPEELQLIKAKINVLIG
Vc quorum ag – inducers of Vibrio cholerae quorum light production without autoinducers; AID 588436; activation, % at 18.7 µM; 350,000 compounds, 0.16% hits; V. cholerae BH1578 lux reporter, luminescence, 6 h; in the data active = activation mostly above about 9.7%, no sharp cut-off
Mtb hypoxia rep – inhibitors of hypoxia-regulated fluorescent reporter in Mycobacterium tuberculosis. M. tuberculosis hypoxia-regulated fluorescent reporter, fluorescence. fluorescence inhibition, % (no concentration beside the values). 300,000 compounds, 0.1% hits; in the data active = fluorescence inhibition mostly above about 23%, no sharp cut-off; inactive = mostly below about 17%
SSB-PriA inh – K. pneumoniae PriA-SSBct interaction inhibition. AID 1272365. AlphaScreen SSBct-PriA binding, biotinylated peptide. 430,000 compounds, 0.6% hits. inhibition, % at 33 µM; in the data active = inhibition mostly above about 37%, no sharp cut-off; inactive = mostly below about 20%;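 note: plate controls were negative control peptide for no effect and reference peptide for full effect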
Starred values were filed as active, the others as inactive; i = inactive; . = no result given; + = active, no number; ! = a repeat was not active.

SMILES	MazF activator	Vc quorum ag	Mtb hypoxia rep	SSB-PriA inh
CCCCC(=O)N/N=C/c1ccc(Sc2cccc3cccnc23)o1	-1	0	.	.
O=C(Oc1c(CN2CCOCC2)cc(Cl)c2cccnc12)c1ccc(F)cc1	-1	i	3	88*
CCCN(CC(=O)Nc1ccccc1C)C(=O)CCl	2	0	35*	7
Cc1ccc(NC(=O)C2CCC(C)(C(=O)O)C2(C)C)cc1C (stereo not drawn)	.	.	.	1
COc1ccccc1NS(=O)(=O)c1cccc(NC(=O)Nc2cccc(Cl)c2)c1	77*	0	.	-3
Cc1ccc(NC(=O)C(=O)NCCC(c2ccccc2)c2ccccc2)cc1Cl	.	.	.	-9
CC1CCCC/C1=N\NS(=O)(=O)c1ccc(Br)cc1 (stereo not drawn)	78*	.	.	.
Cc1cc(C(=O)O)c2c(C)noc2n1	.	.	.	1
O=C(NCC1CCN(c2cnccn2)CC1)C(=O)Nc1ccon1	.	.	.	0
O=C(Cc1ccc2ccccc2c1)Nc1nnc(-c2ccc(Br)s2)o1	.	.	.	-10
COc1ccc(NC(=O)NS(=O)(=O)c2ccc(C)cc2)c(OC)c1	0	-1	4	53*
O=C(Nc1ccc2c(c1)OCO2)N(Cc1cccs1)C1CCOCC1	.	.	.	-1
CN(C)c1nc(-c2ccccn2)nnc1-c1ccccc1	2	0	.	98*
CN1c2ccc([N+](=O)[O-])cc2SC1NC(=O)c1ccc(S(=O)(=O)N2CCc3ccccc32)cc1 (stereo not drawn)	.	.	.	-5
Cc1onc(-c2ccccc2)c1C(=O)c1ccccc1	-1	-2	.	-20
COCCNC(=O)Cn1c(CO)cnc1SCC(=O)Nc1ccc2c(c1)OCO2	.	.	.	-4
Clc1cc2c(c3ncccc13)OCN(Cc1cccnc1)C2	.	.	.	101*
COC(=O)c1ccc(CSc2nnnn2C)o1	2	4	18	-1
O=S(=O)(O)c1cc(O)c2c(O)c(N=Nc3cc(Cl)ccc3O)c(S(=O)(=O)O)cc2c1	5	i	22	58*
O=C(COc1ccccc1)Nc1nnc(S(=O)(=O)N2CCCCC2)s1	-9	-1	-11	-15
C#CCOCCOCCOCCNc1nc(N2CCN(C(=O)[C@H]([C@@H](C)CC)n3cc([C@@H](N)Cc4ccc(O)cc4)nn3)CC2)nc(N2CCN(C(=O)[C@H]([C@@H](C)CC)n3cc([C@@H](N)Cc4ccc(O)cc4)nn3)CC2)n1	51*	i	.	-1
CC(=O)N1C(=O)C(=C2C=C(C)OC(C)=C2)c2ccccc21	+	-1	12	-6
COc1ccc(-n2cc3c(-c4cccc(Br)c4)nnc(C)c3n2)cc1	52*	0	.	-4
COc1ccc(NC(=O)CN2CCC(C(=O)Nc3ccc4sc(C)nc4c3)CC2)cc1OC	.	.	.	14
Cc1cc(-c2ccco2)c(C#N)c2nc3ccccc3n12	+	i	.	-14
SMILES	MazF activator	Vc quorum ag	Mtb hypoxia rep	SSB-PriA inh
COc1cnc(-c2ccccn2)nc1N(C)C	11	0	24	98*
Cc1cccc(CC(=O)NCC(O)Cc2ccccc2)c1 (stereo not drawn)	.	.	.	21*
CCCNC(=O)C(=O)NCCc1ccc2c(c1)CCCN2CC	.	.	.	41
CCCCNc1c([N+](=O)[O-])cc(C)cc1[N+](=O)[O-]	-7	-5	7	76*
c1ccc(-c2nc3ccccc3[nH]2)nc1	-3	1	16	-4
COCCCNC(=O)/C(C#N)=c1\s/c(=C\c2ccccc2OC(F)F)c(=O)n1CCCOC	98*	0	.	.
CC(=NNC(=O)c1ccc(Br)o1)c1cccc(NC(=O)c2ccc(F)cc2)c1	.	.	.	-2
CCOc1ccc(S(=O)(=O)N2CCc3ccccc3C2)cc1CC	.	.	.	-6
O=C(c1ccccc1)N1CCN(c2ccc(NCc3ccc4c(c3)OCO4)cc2)CC1	-3	0	-12	46*
CCNc1sc(C(=O)c2cccs2)c(N)c1C#N	4	-1	.	-13
COC(=O)[C@@H]1C[C@@]2(O)[C@@H](O)[C@@H](O)[C@@H](O)C[C@H]2N1Cc1cc(OC)cc(OC)c1	-8	i	.	101*
CCCN1CCCc2cc(CCNC(=O)c3cccc(Cl)c3)ccc21	.	.	.	48
Nc1c(N)c2cccnc2c2ncccc12	.	.	.	95*
CCNc1nc(NCC)nc(C(=O)NN)n1	-15	-1	.	83*
COc1cccc(CNC(=O)Cn2ncn3cccc3c2=O)c1OC	71*	0	-2	0
COc1ccc(-c2cc3ccccc3n2CC(O)Cn2nc(C)cc2C)cc1 (stereo not drawn)	8	-1	.	47*
COc1ccccc1NC(=O)CSc1nnc(-c2ccncc2)n1Cc1ccco1	.	.	.	56*
Cc1[nH]c2ccccc2c1C(=O)/C=C/c1ccccc1Cl	51*	-1	4	2
C/C(=N\N1CCN(Cc2ccccc2Cl)CC1)c1ccc([N+](=O)[O-])cc1	10	0	.	.
CC1CCN(C2=C(NS(=O)(=O)c3ccc(Cl)cc3)C(=O)c3ccccc3C2=O)CC1	-3	i	8	-12
O=S(=O)(NCCn1ccnc1-c1ncccn1)c1ccc2c(c1)CCCC2	.	.	.	96*
O=[N+]([O-])c1ccccc1NC(=S)NN=Cc1ccc(O)c(O)c1	.	.	17	42*
COc1ccc(C(O)=C2C(=O)C(=O)N(CCN(C)C)C2c2cccc(OC)c2OC)cc1 (stereo not drawn)	.	.	.	20
CCN1CCCc2cc(CCNC(=O)c3ccc(OC(C)C)cc3)ccc21	.	.	.	61*
Cc1cc(C)c2cc(C(c3nnnn3C3CCCC3)N3CCOCC3)c(=O)[nH]c2c1 (stereo not drawn)	12	0	4	0
SMILES	MazF activator	Vc quorum ag	Mtb hypoxia rep	SSB-PriA inh
COc1ccc(-c2nc3c(s2)CN(S(C)(=O)=O)CC3)cc1OC	0	1	8	17
COc1ccc(S(=O)(=O)N2CCN(S(=O)(=O)c3ccc(OC)c(C)c3)[C@@H](C)C2)cc1C	.	.	.	-2
Cc1nc2sc(C)c(C)n2c(=O)c1NC(=O)c1ccc(Br)o1	.	.	.	-12
CN(C)CCCNc1cc(O)c2ncccc2c1	-84	i	4	48*
O=C(NCC(Cc1cccc(F)c1)n1cccc1)c1ccc[nH]c1=O (stereo not drawn)	.	.	.	4
O=C(Cc1c(F)cccc1Cl)N1CCC(S(=O)(=O)Cc2ccco2)CC1	.	.	.	-3
COc1ccccc1OCCNc1ccc(S(=O)(=O)N2CCCC2)cn1	167*	0	7	2
Cc1ccc(-c2nnc(CSc3nc4cc5c(cc4cc3C)OCO5)o2)cc1	437*	2	1	-10
COc1ccccc1NC(=O)c1ccc(NC(=O)COC(=O)c2ccc(O)cc2)cc1	2	-2	-6	-11
CC1CCN(CC(O)CN2c3ccccc3Sc3ccccc32)CC1 (stereo not drawn)	16	-1	4	-9
COc1ccc(NS(=O)(=O)c2ccc(C)cc2)c([N+](=O)[O-])c1	7	i	11	27
COc1cc(C(=O)Nc2cc(S(=O)(=O)N3CCOCC3)ccc2N2CCOCC2)ccc1OC(F)F	11	i	23*	-4
Cc1ccc(/C=N/c2sc3c(c2C#N)CCC3)s1	15	-3	.	.
Cc1nn(-c2ccc(F)cc2)c(Cl)c1/C=N/NC(=O)c1cccs1	68*	0	.	.
